Data as given in the supplement of paper PMC6555819.

Key:
Assay in all cases: PBM binding z-score (relative to random genomic background probes); higher = stronger binding; sequences stand for … in GC…GCGATTGACAGCGTAGAATGAAGG
[1] = system: PPARg:RXRa DBDmut IVT, anti-RXR (DBD mutation: RXRa K156A/R161A, NR concentration 270 nM, RXRa partner concentration 90 nM)
Outline: (§1)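 Antibodies against each partner of ligand-free nuclear receptor dimers (one per run) detected binding on custom Agilent 4×180K protein-binding microarrays after 1 h incubation. The double-stranded probes had 34-nt variable regions carrying direct-repeat seeds, single-nucleotide variants, half-site ablations and random human genomic background sequences. Binding z-scores, from regression-normalized fluorescence, use the random background probes as reference.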

[2] = system: PPARg:RXRa IVT, anti-PPARg (NR concentration 270 nM, RXRa partner concentration 90 nM)
Outline: as §1

[3] = system: PPARg DBDmut:RXRa IVT, anti-PPARg (DBD mutation: PPARg1 K132A/R137A, NR concentration 270 nM, RXRa partner concentration 90 nM)
Outline: as §1

[4] = system: PPARg DBDmut IVT, anti-PPARg (DBD mutation: PPARg1 K132A/R137A, NR concentration 270 nM)
Outline: as §1

[5] = system: PPARg homodimer (NR concentration 180 nM)
Outline: as §1

[6] = system: PXR:RXRa (NR concentration 270 nM, RXRa partner concentration 90 nM)
Outline: as §1

[7] = system: PXR homodimer (NR concentration 270 nM)
Outline: as §1

[8] = system: RARa:RXR (NR concentration 270 nM, RXRa partner concentration 90 nM)
Outline: as §1

[9] = system: RARa homodimer (NR concentration 270 nM)
Outline: as §1

[10] = system: RARb:RXRa (NR concentration 270 nM, RXRa partner concentration 90 nM)
Outline: as §1

Row | Sequence | PBM binding z-score [1] | PBM binding z-score [2] | PBM binding z-score [3] | PBM binding z-score [4] | PBM binding z-score [5] | PBM binding z-score [6] | PBM binding z-score [7] | PBM binding z-score [8] | PBM binding z-score [9] | PBM binding z-score [10]
1 | CCAACTGGGCCATTCAGAGGTCATTGATCATATG | 5.18 | 4.66 | 0.485 | -0.774 | 4.42 | 5.05 | 2.64 | 4.72 | 0.73 | 3.02
2 | TCGAGTAAGTTAGGGGCATTCAGAATGGCGTCGA | 0.867 | -0.26 | -1.43 | -0.704 | 0.141 | 0.512 | 0.0747 | 0.66 | -0.608 | 0.456
3 | ATCTCTAGGTAAAGATAGTTGAGTGAATGCAAAT | 2.14 | 1.82 | 1.87 | 0.639 | 0.295 | 0.221 | 0.497 | 0.592 | 1.46 | -0.0235
4 | ACTATGAGTTGAGACGAGGGCAACCGATAGGTTG | -0.225 | 0.397 | 0.408 | -0.21 | 0.118 | 3.34 | 0.321 | 1.23 | -0.00647 | 1.32
5 | TTACCAAGGTGTGCTGAGGTCGTTGATCCAACTC | -0.56 | 0.137 | -0.549 | -0.745 | 0.0378 | 2.18 | 0.694 | 1.18 | -0.699 | 0.629
6 | GTACCAAGGTGAATAGTTCGTTGATGAGTAGGCG | 1.57 | 1.94 | 0.321 | 0.393 | 0.906 | 0.39 | 0.918 | 0.576 | 0.742 | 1.94
7 | GGAACGACGGCATTCGAGTTGATAGCATGGCGAT | -0.236 | -0.897 | -0.871 | -0.489 | -1.13 | -0.589 | -0.529 | -0.766 | -0.761 | -1.24
8 | CGAACGAGGGCTTGAGTTGATAGCAAATGCCGAT | 0.359 | -0.447 | -0.831 | -1.02 | -0.915 | -0.245 | -0.409 | -0.285 | -0.522 | -0.252
9 | CCGACTGGGGCAGAAAGGTTCCCATACCATCCGG | 1.45 | 0.893 | -0.887 | -1.78 | -0.509 | -0.725 | -0.638 | -0.53 | -0.395 | 0.328
10 | ATATGTAGGTTATCGGGGCATTCAGTTTGCGCAT | 7.24 | 7.25 | 3.45 | 3.12 | 2.07 | 1.72 | 3 | 1.04 | 1.6 | 1.7
11 | ATATGTAGGTTAAGAGTCATTCAGGTTGGTTCGC | 7.43 | 7.13 | 1.39 | 1.44 | 2 | 1.5 | 0.614 | 1.5 | 1.72 | 1.42
12 | TCTTGTAGATCAAAGGTTACGAAAGCCGAAGCCT | 2.12 | 3.96 | 0.521 | 0.147 | 1.11 | 2.41 | -0.449 | 3.28 | -0.123 | 2.14
13 | TCTTGTAGATCAACAGGAGGTTAAGAGAGATCGA | 1.53 | 0.53 | 0.135 | -0.105 | -0.206 | 0.838 | -0.445 | 0.613 | -0.275 | 0.493
14 | ACTATTAGTTGACTTAAGGCAACCGATACGACGC | 0.219 | 0.392 | 0.915 | 1.11 | 0.0202 | 0.21 | -0.0343 | 1.43 | 0.466 | 0.296
15 | GGAACGAGGGCATTCGAGTTGATAGCTTGGCGAT | 3.44 | 2.2 | -0.209 | -0.379 | -0.157 | 3.79 | 1.99 | 0.494 | -1 | 1.87
16 | CCTCGCAGGCCAGGGTCACTCAAGCATTTCGCTT | -0.539 | 0.241 | -0.923 | -1.57 | 1.02 | 2.49 | -0.431 | 3.1 | -0.222 | 2.54
17 | TCTTGCAGATCAGCAGGTTAAGAAAGCTGGCCAA | 0.806 | -0.167 | -1.23 | -0.975 | -0.869 | -0.219 | -1.1 | 0.16 | -1.56 | 0.155
18 | AGTCAAAGTTCATCGAGGTAACGTAAGATATGCT | 0.275 | 3.44 | 1.15 | 1.15 | 2.53 | 5.38 | 9.82 | 3.97 | 0.864 | 5.07
19 | TCTAGTTGGTCAAATGTCACACACTCGAAATGCG | 2.7 | 3.59 | 1.9 | 2.34 | 2.58 | 1.09 | 0.666 | 1.67 | 1.52 | 1.89
20 | GGAACGAGGGCATTCGGGTTGATAGCATGGCGAT | 2.77 | 2.27 | 0.359 | -0.376 | 0.523 | 3.69 | 2.77 | 0.733 | -0.569 | 1.86
21 | TCTATTAGTTGAAGGGCAACCTACGAGTCCGTTT | 2.23 | 0.488 | 0.411 | 0.817 | 1.5 | 0.858 | 1.18 | 0.893 | 1.08 | 1.57
22 | CCTTACGGGTCACTCCAGGTTAGAGCATCGGAGT | 2.67 | 3.37 | -0.182 | -0.0184 | 1.58 | 4.28 | 0.36 | 3.52 | 0.0194 | 3.64
23 | CGTTCAAGGTCAGCAGGTCAGTGAAAGCGACGTG | 3.85 | 4.34 | 0.78 | 0.144 | 2.98 | 4.06 | 1.14 | 5.42 | 1.55 | 5.54
24 | TAGCCTAGGTCTTGGGCCAGTATACCACGCGAAC | -0.718 | -0.4 | -0.0485 | -0.703 | -0.0751 | -0.448 | -0.379 | -0.298 | -0.982 | 0.162
